# Screening data deposited in PubChem BioAssay by several laboratories.
# An excerpt weighted towards active compounds, which were near 2.3% of everything screened.
# Shn3 inh set2 = Schnurri-3 reporter inhibition in Clone20 osteoblasts | Clone20 osteoblast Shn3 3'UTR firefly luciferase, 24 h | inhibition, % at 12.5 µM | 0.52% of 360,000 active | AID 588674;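 active = mean inhibition of at least 75% with every replicate also reaching 75%; inconclusive = mean inhibition at least 75% but some replicate below; inactive = mean inhibition below 75%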;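 also: 0% = median of neutral control wells and 100% = pilot-screen positive control compound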
# Gli-Sufu antag = antagonists of Gli-Sufu signaling; Sufu-KO-LIGHT fibroblasts, Gli luciferase reporter luminescence; inhibition, % at 5 µM; 0.74% of 340,000 active;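 active = inhibition above about 55%, limit read from the data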;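 also: 0% = DMSO-treated cells and 100% = wells with medium but no cells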
# TAG inh = reduces triacylglycerol accumulation in H9c2 cells; Nile Red lipid (TAG) fluorescence; cells loaded with 200 µM oleic acid; inhibition, % at 12.5 µM; 0.66% of 230,000 active; AID 651582;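 active = pattern-corrected inhibition of lipid staining of at least 50% with the nuclear-stain viability signal not falling by more than 50%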;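 also: 0% = DMSO wells and 100% = triacsin C control wells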
# 697 NFkB inh = lowers PMA/ionomycin-induced NF-kB signal in 697 B cells; 0.33% of 330,000 active; 697 B-cell NF-kB luciferase reporter, 16 h; inhibition, % at 4 µM; in the data active = inhibition above about 35%
# aSyn 5UTR inh = MLPCN primary screen, SNCA 5' untranslated region. 0.82% of 300,000 active. inhibition, % (tested at 7.5 µM). AID 1813. alpha-synuclein 5'UTR reporter, inhibitor activity; in the data active = inhibition above about 60%; inconclusive = no clear call, values can overlap the other calls;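 also: H4 neuroglioblastoma cells stably carrying SNCA 5'UTR luciferase fusion; 0% = DMSO wells and 100% = positive control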
# Jurkat NFkB inh = lowers PMA/ionomycin-induced NF-kB signal in Jurkat cells; AID 435003; PMA/ionomycin-induced NF-kB luciferase reporter, luminescence; inhibition, % at 4 µM; 0.53% of 330,000 active; in the data active = inhibition above about 50%
# Jurkat NFkB conf = inhibitors of the PMA/ionomycin-induced NF-kB reporter in Jurkat cells, retest; shares compounds with Jurkat NFkB inh; Jurkat NF-kB luciferase, 16 h; inhibition, % at 4 µM; 27% of 2,700 active; AID 435020;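 active = inhibition reaching about 45% at 4 µM in either replicate, limit read from the data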;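 also: plate controls were PMA/ionomycin stimulated DMSO wells for no effect and unstimulated DMSO wells for full effect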
# 697 NFkB conf = lowers PMA/ionomycin-induced NF-kB signal in 697 B cells; shares compounds with 697 NFkB inh; 697 B-cell NF-kB luciferase, 16 h; inhibition, % at 4 µM; 35% of 2,000 active; in the data active = inhibition mostly above about 28%, no sharp cut-off; inactive = mostly below about 22%
# * hit, by the source's call; i = inactive; ? = inconclusive; . = no result given.
SMILES,Shn3 inh set2,Gli-Sufu antag,TAG inh,697 NFkB inh,aSyn 5UTR inh,Jurkat NFkB inh,Jurkat NFkB conf,697 NFkB conf
COc1ccc(C(=O)Nc2nc3ccccc3s2)c(OC)c1,92.8*,87.8*,.,68.8*,79.2*,84.6*,91.1*,60.0*
COc1ccc(N2CCN(C(=O)Nc3ccc(S(=O)(=O)N(C)C)cc3)CC2)cc1,4.6,-0.2,0.1,1.0,-1.5,-7.1,.,.
Cc1ccccc1-c1cc(-c2ccccc2O)on1,-45.0,12.7,.,-98.0,-216.4,-192.7,-128.0,.
O=c1oc(C2(O)CCCCC2)cc2ccc(-c3ccc4[nH]ccc4c3)cc12,-10.9,3.5,-25.7,i,.,-168.2,-75.3,i
CSc1ccccc1-c1nnc(-c2ccccc2)o1,.,-71.0,24.1,-172.6,-60.9,-158.6,-85.3,.
CC(C)C1COC(c2cccc3ccccc23)=N1 (stereo not drawn),-125.7,-39.5,-4.9,-193.4,-115.2,-158.7,-40.2,.
CCn1c(=O)cc(OCC(=O)Nc2ccc3c(c2)OCCO3)c2ccccc21,-13.9,5.5,.,30.7,4.4,-1.0,.,.
Cc1cccc(Nc2nc(N3CCOCC3)nc(N3CCOCC3)n2)c1,34.5,21.6,.,31.1,-5.6,-24.8,.,.
COc1ccc(N/C=C2\CCc3ccccc3C2=O)cc1,20.5,-83.7,-5.9,-290.1,94.4*,-196.6,14.4,-9.3
Cc1cccc(OCC(=O)Nc2nccs2)c1C,-110.8,-75.2,.,-59.7,-49.3,-176.9,-83.9,.
CCCn1c2c(c(=N)c3c1CCC3)CCC2,10.0,20.6,-14.7,3.3,-12.0,36.3,.,.
Nc1c2c(nc3sc4c(c13)CCCCC4)CCCCC2,-5.5,-90.0,.,-259.7,-38.3,-177.2,-97.6,-203.5
COc1ccc(-c2sc3cc4c(cc3c2-c2ccc(OCCN3CCOCC3)cc2)OCO4)cc1,11.3,-0.8,17.6,-17.7,.,-25.7,.,.
Cc1ccc2nc(NC(=O)c3ccccc3F)sc2c1,-8.0,-80.3,1.6,-261.4,-7.3,-162.6,-132.8,-228.8
Cc1ccn(-c2ccc(NC(=O)c3cccs3)cc2)n1,-30.4,-68.4,.,-44.4,-63.0,-155.7,-87.8,.
O=C(/C=C/Nc1ccccc1)c1ccc(Cl)cc1Cl,-110.8,-102.0,.,-251.0,-122.1,-185.8,-104.5,-211.4
COc1ccc(C(=O)N=c2nc3ccccn3s2)cc1,43.7,-55.9,-0.5,-388.5,0.8,-83.5,.,-281.6
CCC(=O)Nc1cc2nn(-c3ccc(OC)cc3)nc2cc1C,7.5,-52.6,.,-268.6,35.0,-59.5,.,-211.7
c1ccc(-c2nc(NCCCn3ccnc3)c3oc4ccccc4c3n2)cc1,27.2,1.5,.,-6.5,-37.7,-11.4,.,.
O=C(Nc1nc2ccccc2[nH]1)c1ccccc1,16.9,7.4,-3.8,-291.7,54.4,-163.1,-60.9,-179.3
CC[n+]1c(/C=C/N(C)c2ccccc2)n(-c2ccccc2)c2ccc(-c3nc4ccccc4s3)cc21,97.9*,90.7*,.,54.5*,120.4*,97.6*,91.0*,83.0*
O=C(Nc1ccc(C#Cc2ccccc2)cc1)C1CC1,15.6,-98.3,38.7,i,-113.4,-276.7,-141.3,i
Cc1ccc(S(=O)(=O)Nc2ccc3nc(-c4cccn4C)[nH]c3c2)cc1,-18.7,7.5,5.5,20.8,-12.8,-5.1,.,.
c1ccc2c(c1)CCN(c1nc3cc4c(cc3s1)OCO4)C2,-66.1,-71.7,3.4,-304.5,-121.9,-190.3,-132.4,-262.6
CCCCc1ccc(/C=C2/C(=O)ON=C2c2ccccc2)s1,-70.4,27.6,.,.,-25.8,.,.,.
SMILES,Shn3 inh set2,Gli-Sufu antag,TAG inh,697 NFkB inh,aSyn 5UTR inh,Jurkat NFkB inh,Jurkat NFkB conf,697 NFkB conf
COc1ccc(NC(=O)CNC(=O)c2ccco2)cc1S(=O)(=O)Nc1cc(C)ccc1Br,7.8,-0.9,4.7,6.5,.,-2.2,.,.
c1ccc(-c2cnc(-c3ccccc3)nc2)cc1,20.5,-56.2,.,-295.5,-66.4,-133.8,.,-319.4
COC(=O)[C@@H]1Cc2c([nH]c3ccccc23)C(C)(C)N1C(=O)CCl,-23.6,20.7,.,88.5*,?,55.1*,15.7,69.0*
COc1ccccc1OCC(=O)Nc1nc2c(s1)CCCC2,-23.3,-29.5,.,-275.9,-11.4,-41.1,.,-161.6
NC(=O)c1ccsc1NC(=O)c1ccc2c(c1)CCCC2,-31.7,-142.3,-4.3,-301.7,-16.4,-182.8,-120.2,-358.5
COc1cc2[nH]c(=S)n(CC3CCCO3)c(=O)c2cc1OC (stereo not drawn),-10.4,8.8,.,37.1*,17.9,2.0,.,22.6
CCOc1ccc2[nH]c3c(N4CCN(c5ccccn5)CC4)ncnc3c2c1,9.3,44.0,.,45.1*,-44.2,0.3,.,27.0
Cc1ccc2c(Cl)c(C(=O)NCC3CCCO3)sc2c1 (stereo not drawn),-79.1,-45.2,.,-125.0,-137.3,-158.7,-45.9,.
CCN1C(=O)[C@@H]2Cc3c([nH]c4ccccc34)C(c3ccc(OC)cc3)N2C1=S (stereo partly drawn),17.6,-8.5,.,i,27.0,-34.7,.,-379.6
COc1ccc(CN(C)CC2CCCN(CCc3ccccc3C)C2)cc1O (stereo not drawn),6.9,20.1,1.9,-13.2,-6.9,4.3,.,.
Cc1ccc(C(=O)C[n+]2cc(-c3ccc(C)cc3)n3c2CCCCC3)cc1,73.7,88.4*,.,80.5*,5.1,46.2,.,54.2*
COc1cccc(N/C=C/C(=O)c2ccc(C)cc2)c1,-12.4,-84.6,-5.8,-329.0,-23.5,-153.0,-77.9,-176.8
CC(C)Nc1ncnc2c1cnn2-c1ccc(Cl)cc1,-8.0,-94.7,-9.8,-422.1,?,-202.3,-184.2,-446.1
Cc1oc(-c2ccc(Cl)cc2)nc1CN1CCCC(C(=O)NC2CC2)C1 (stereo not drawn),3.1,10.0,.,-2.4,39.1,9.6,.,.
NC(N)=NC(N)=Nc1ccc2ccccc2c1,10.4,4.8,.,-6.3,2.4,11.2,.,.
CC(=O)c1c(C)nc(Nc2nc3ccccc3s2)nc1C,-107.0,-64.5,8.3,-290.7,-82.8,-129.4,.,-206.2
CCCOc1ccc(CN(C(=O)c2cccc(OC)c2)C2CCS(=O)(=O)C2)cc1 (stereo not drawn),-36.6,-9.3,.,1.3,-9.5,-9.9,.,.
CN(C)c1nc(=NCc2ccco2)ss1,41.6,6.9,.,.,-4.3,.,.,.
c1ccc2sc(Nc3nc4cc5c(cc4s3)OCO5)nc2c1,-79.7,-80.5,.,-289.8,-264.1,-147.5,.,-323.6
O=C(CSc1nc(C2CC2)nc2ccccc12)N1CCc2ccccc21,-2.0,12.6,-20.2,.,.,.,.,.
O=C(COC(=O)c1cc2ccccc2cc1O)Nc1cccnc1Cl,-2.8,-13.3,.,0.7,-49.5,19.9,.,.
O=C(Nc1ccc2c(c1)OCCO2)c1ccc(Cl)cc1Cl,-21.8,-92.7,5.5,-272.1,23.6,-152.0,-96.4,-210.6
COc1ccc(Cn2c(C3CC3)nc3ccc(NC(=O)C4CC4)cc3c2=O)cc1,-79.1,-115.4,13.3,-290.5,-280.3,-160.9,-109.1,-256.8
O=C(Nc1ccc(N2CCN(C(=O)c3ccc(Cl)cc3)CC2)cc1)c1ccc2c(c1)OCCO2,89.0*,36.4,.,38.6*,18.4,58.4*,57.3*,-39.9
